Screening results deposited in PubChem by National Center for Advancing Translational Sciences (NCATS).
HT1080NT lethal = kills 2HG-producing HT-1080-NT fibrosarcoma cells | HT-1080-NT fibrosarcoma viability, CellTiter-Glo ATP luminescence, 48 h | Potency, µM (top dose mostly 46.1 µM), for inactives: top-dose activity, negative = less viability, hits mostly cytotoxic | 360,000 tested, 1.6% active;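 note: NT is the 2HG producing partner of a matched IDH1 knockdown line; potency is the fitted concentration of half-maximal effect; 0% = DMSO-treated cells and -100% = media-only wells without cells; nearly all actives have a fitted effect of over 55% in size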
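Toxicity toward the 2HG-producing NT line was scored as %Activity, normalised to DMSO and no-cell wells, from CellTiter-Glo luminescence after 48 hours' treatment.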
HT1080 IDH1KD tx = toxicity to HT-1080 IDH1 knockdown cells (counter line); HT-1080 IDH1 knockdown viability, ATP luminescence, 48 h; 360,000 tested, 2% active; Potency, µM (top dose mostly 46.1 µM), for the others: at the highest dose activity, negative = toxicity, hits mostly cytotoxic;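 note: potency is the fitted concentration of half-maximal effect; 0% = DMSO wells and -100% = cell-free medium wells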
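% activity derives from luminescence (CellTiter-Glo), normalised to DMSO and no-cell wells. HT-1080-IDH1KD cells, 750/well, had 48 h compound exposure at 37 °C.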
DT40 TDP1 no CPT = qHTS for Inhibitors of human tyrosyl-DNA phosphodiesterase 1 (TDP1): qHTS in cells in absence of CPT; DT40 Tdp1-/- hTDP1 cells, no CPT, ATP luminescence, 48 h; Potency, µM (series often up to 46.2 µM), for inactives: top-dose activity change, negative = growth inhibition, most hits filed as inhibitors; 420,000 tested, 15% active; AID 686978, 2013; note: potency is the fitted concentration of half-maximal effect; nearly all actives have a fitted effect of over 55% in size
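Growth kinetics read by CellTiter-Glo luminescence after ≥48 hr at 37 °C. Cells: DT40 Tdp1-/- stably carrying human TDP1, 400 per well, compound exposure in the absence of CPT (DMSO vehicle).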
TDP1 cell CPT = DT40-hTDP1 cell growth loss with CPT. chicken DT40 Tdp1-/-;hTDP1 cells + 20 nM CPT, ATP luminescence, 48 h. 420,000 tested, 12% active. Potency, µM (series often up to 46.2 µM), for inactives: top-dose activity change, negative = growth inhibition, most hits filed as inhibitors; note: potency is the fitted concentration of half-maximal effect; nearly all actives have a fitted effect of over 55% in size
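Cell growth measured by CellTiter-Glo luminescence after a minimum 48 h, 37 C compound exposure with 20 nM CPT in Tdp1-knockout DT40 cells stably expressing hTDP1, seeded 400/well; qHTS titration format.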
IL1B secr inh = blocks inflammasome-driven IL-1 beta release | THP-1 LPS/ATP IL-1B secretion, AlphaLISA, 16 h; active compounds read low | activity change, % at 57.5 µM | 360,000 tested, 4.7% active | AID 743279; in the data active = activity change below about -50%; inconclusive = mostly about -30% to -49%
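THP-1 cells pretreated 1 hr with compounds (up to 57.5 uM final), then stimulated with LPS (250 ng/mL final) plus ATP (1.25 mM final); secreted IL-1B measured by AlphaLISA after 16 hr, decreased signal indicating inhibition.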
The depositor's hits bear a star; ? = inconclusive; nt = not tested or not shown; [ ] = another dose, or the depositor's remark. An excerpt weighted towards active compounds, which were near 19% of everything screened. Unless noted, calls come from the whole dose curve; as a rule, active = well fitted curve in the direction sought with a large enough effect; inconclusive = small, poorly fitted or top-dose-only effect, or another doubt; inactive = no such curve, though single readings can be large; an effect the other way counts as inactive or inconclusive. Unless noted, % is set by controls: 0 for no effect and ±100 for the full control effect.

SMILES	HT1080NT lethal	HT1080 IDH1KD tx	DT40 TDP1 no CPT	TDP1 cell CPT	IL1B secr inh
CCCCN(C)C(=O)c1ccc2c(=O)n3nc(Nc4cc(C)ccc4C)sc3nc2c1	nt	nt	12µM*	13µM*	nt
CCOC(=O)/C(=C\C=C1/Sc2ccccc2N1CC)C(C)=O	-19%	-14%	12µM*	?	?
COc1cc([N+](=O)[O-])cc2sc(NC(=O)c3c(F)cccc3F)nc12	13%	-1%	10%	1%	2
COc1cc(OC)cc(C(=O)N2CCN(C3CCC(C)CC3)CC2)c1 (stereo unspecified)	-13%	-3%	-23%	-17%	10
CC1C(=O)N(Cc2ccc([N+](=O)[O-])cc2)c2ccccc2N1C(=O)C1CC1 (stereo unspecified)	1%	0%	?	?	0
CCN1CCN(Cc2ccc(NC(=O)c3cc(NC(=O)C(=O)c4c[nH]c5ccccc45)cc(OC)c3)cc2C(F)(F)F)CC1	16µM*	?	21µM*	23µM*	-80*
Cc1nnc(NC(=O)CSc2nc(N)c(NC(=O)c3cccs3)c(=O)[nH]2)s1	8%	9%	-1%	0%	16
CCOc1ccc(NC(=O)CN(C)C(=O)/C=C/c2ccco2)cc1OCC	9%	0%	1%	-10%	-6
CCOC(=O)Cc1csc(N/C(=N/S(=O)(=O)c2ccc(Cl)cc2)c2ccccc2)n1	-6%	-5%	29µM*	?	1
Cc1oc(-c2ccccc2Cl)nc1CSCC(=O)O	-9%	4%	-1%	6%	59
O=C(Nc1ccc(Cl)cc1)Nc1ccc(N2CCCC2)c(S(=O)(=O)Nc2ccccc2Cl)c1	?	6.5µM*	5.2µM*	5.2µM*	-52*
Cc1ccccc1Cn1c2ccccc2c2cnn(CC(=O)NC3CCCCCC3)c(=O)c21	nt	nt	10µM*	12µM*	nt
CCN(C(=O)CSc1nc2ccccc2n1CC(=O)Nc1ccccc1C)c1ccccc1	nt	nt	21µM*	?	nt
COc1ccc(/C=C\c2onc(C)c2S(=O)(=O)N2CCC(C(=O)Nc3ccc(C)c(F)c3)CC2)cc1	nt	nt	6.5µM*	5.2µM*	nt
O=C(CSc1nc2nn(-c3ccccc3)c(=O)c-2c2n1CCCCC2)Nc1ccc(F)cc1F	-7%	1%	19%	3%	-56*
Cc1ccc(Cc2c(-c3ccc(Br)cc3)nc3cc(C)ccn23)cc1	20%	16%	21µM*	23µM*	-8
COc1cccc(NC(=O)CN(C)C(=O)c2cc(-c3cccc(Br)c3)nc3ccccc23)c1	?	-26%	16µM*	?	-55*
O=C(CC1(O)C(=O)Nc2ccccc21)c1ccccc1O (stereo unspecified)	27%	17%	-5%	3%	41
Cn1cc(CCC(=O)NCc2ccc(Cl)cc2)c2ccccc21	5%	-2%	?	?	-21
CCOc1ccc(-c2nnc(SCC(=O)NCCC(C)C)nc2-c2ccc(OCC)c(OC)c2)cc1OC	nt	nt	?	15µM*	nt
O=C(Nc1cccc(C(F)(F)F)c1)Nc1nnc(N2CCCCCC2)s1	nt	nt	5.8µM*	?	nt
Cc1cc(O)c(C(C[N+](=O)[O-])c2ccc(Cl)cc2)c(=O)o1 (stereo unspecified)	0%	-2%	-39%	?	-3
COC(=O)C1N2C(=O)N(C)[C@H](C(=O)OC)[C@H]2SC1(C)C (stereo partly specified)	nt	nt	-3%	-9%	nt
O=C1c2ccccc2-n2c1nc1ccccc1c2=O	-3%	-9%	1.3µM*	1.3µM*	-5
OC[C@@H]1[C@@H](c2ccc(Cl)cc2)C(c2ccccc2)=NN1c1ccccc1	?	?	16µM*	?	?
SMILES	HT1080NT lethal	HT1080 IDH1KD tx	DT40 TDP1 no CPT	TDP1 cell CPT	IL1B secr inh
CC1(C)CC(=O)C=C(c2n[nH]nc2C2CCCCC2)C1	10%	4%	-11%	-1%	-4
CCOC(=O)[C@]12CCC=C1N(Cc1ccccc1)C(=O)[C@H](CC(=O)NCCc1ccccc1OC)C2	-4%	-1%	?	?	-4
COc1cc(NC(=O)C2CCN(S(=O)(=O)c3c(C)noc3/C=C/c3c(C)cc(C)cc3C)CC2)cc(OC)c1	nt	nt	-96%	13µM*	nt
CCCN1CCc2c(sc(NC(=O)c3ccc(S(=O)(=O)N4CCN(C(=O)OCC)CC4)cc3)c2C(N)=O)C1	7.3µM*	6.5µM*	?	?	-98*
FC(F)(F)c1ccc(Cl)c(NC(=S)N/N=C/c2ccccc2Cl)c1	-9%	-29%	?	?	52
c1ccc(C(c2ccccc2)N2CC3(CCNCC3)C2)cc1	nt	nt	15µM*	21µM*	nt
COc1ccc(C(C(=O)NC2CCCCC2)N(C(=O)c2ccco2)c2ccc(-n3cnnn3)c(C)c2)cc1 (stereo unspecified)	12%	6%	-27%	-23%	5
CSc1ccc(-c2nc(O)c3cnccn23)cc1	5%	13%	-11%	2%	18
CCN(CC)c1nc(C(F)(F)F)nc2c1nnn2Cc1ccccc1	5%	-1%	-15%	-3%	22
COc1cccc(CC(=O)Nc2nc(C)cs2)c1	?	-2%	-12%	-22%	11
N#Cc1c(NC(=O)c2cccnc2)sc2c1CCC2	16µM*	9.2µM*	?	23µM*	10
Brc1cccc(CSc2nnc(-c3ccncc3)o2)c1	-10%	-8%	?	?	-8
Cc1ccc(S(=O)(=O)c2ccsc2NC(=O)c2ccccc2)cc1	6%	27%	?	-26%	11
COc1cc(CN2CCN(Cc3ccccc3C(F)(F)F)CC2)cc(OC)c1OC	7%	-7%	26µM*	?	-22
